96 molecules from PubChem BioAssay AID1220 (Sanford-Burnham Center for Chemical Genomics, 2008) can be followed below.

Out of some 190,000 compounds screened, about 1,300 (0.68%) were called active. No stated cut-off is given here; in the data, active means inhibition above about 50%; inactive means the rest. This excerpt belongs to a sample that is enriched for actives.

In this test the target is Mannose-6-phosphate isomerase (Homo sapiens) (UniProt P34949). Kind of test: human PMI inhibitors, high substrate, primary screen, biochemical, fluorescence intensity, high mannose 6-phosphate (AID 1220). The following applies: recombinant PMI enzyme, coupled fluorescence intensity; at 20 µM; active compounds read high.
Chain of Mannose-6-phosphate isomerase (Homo sapiens) (P34949 whole entry, looked up): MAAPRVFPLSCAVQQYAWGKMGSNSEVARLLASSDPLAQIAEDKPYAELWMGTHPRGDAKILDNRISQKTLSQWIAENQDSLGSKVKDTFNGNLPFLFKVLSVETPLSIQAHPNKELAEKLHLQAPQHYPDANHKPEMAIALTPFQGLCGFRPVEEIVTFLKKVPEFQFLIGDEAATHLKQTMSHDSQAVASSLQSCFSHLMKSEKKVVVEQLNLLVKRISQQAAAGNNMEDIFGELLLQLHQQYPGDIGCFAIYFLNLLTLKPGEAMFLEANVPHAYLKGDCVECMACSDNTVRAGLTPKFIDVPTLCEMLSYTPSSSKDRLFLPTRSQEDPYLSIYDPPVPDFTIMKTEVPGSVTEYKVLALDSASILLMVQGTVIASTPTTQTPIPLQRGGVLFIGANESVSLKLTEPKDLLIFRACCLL
As to `Cn1c(-c2ccccc2)cc(=O)c2ccccc21`, the inhibition (commonly the change of the read-out against control, counted positive when it falls) was 2% (inactive).

Turning to `O=[N+]([O-])c1ccc(Oc2cccc(F)c2)c2ccncc12`, the inhibition was -0.7% (inactive).

Regarding `S=c1[nH]ncc2ccccc12`, the inhibition is -67.9% (inactive).

Consider `O=C(COC(=O)Cc1ccccc1[N+](=O)[O-])NC1CCCC1`, for which the inhibition is 55.4% (active).

Consider `CC(C)N1CCN(Cc2ccoc2)CC1CCO` (stereo unspecified), for which the inhibition was -6.7% (inactive).

In the case of `Cc1ccc(C)c(N2CCN(C(=O)CNS(=O)(=O)c3cccs3)CC2)c1`, the inhibition is -4.9% (inactive).

Regarding `COc1ccc(C(=O)n2nnc3ccccc32)cc1OC`, the inhibition was 6% (inactive).

`Cc1ccc(C(=O)Nc2ccc(C(=O)N/N=C/c3c[nH]c4ccccc34)cc2)cc1`: the inhibition is 11.4% (inactive).

Take `Cc1ccc(C(=O)N2CCOCC2)cc1S(=O)(=O)Nc1cccc(C)c1C`: the inhibition was -7% (inactive).

On to `Cc1ccc(NC(=S)/C(=C(\[O-])c2ccc(Cl)s2)[n+]2cccc(CO)c2)cc1C`, for which the inhibition is 10.4% (inactive).

With `CC(=O)NC(=S)Nc1sc2c(c1C(N)=O)CCC(C)C2` (stereo unspecified), the inhibition was -3% (inactive).

Consider `Cc1[nH]n(-c2ccccc2)c(=O)c1/C=N/NC(=O)COc1ccccc1[N+](=O)[O-]`, for which the inhibition is 58.1% (active).

Turning to `COc1cc(CN2CCC(C(=O)N3CCN(c4ccccc4F)CC3)CC2)ccc1O`, the inhibition was 13.4% (inactive).

`CCOc1cc(CNCc2ccccn2)cc(Cl)c1OC`: the inhibition is -0.7% (inactive).

On to `O=C(COc1ccc(Br)cc1)NCCO`, for which the inhibition was 8.7% (inactive).

On to `O=C(O)C1=C[C@@H](c2ccc(C(F)(F)F)cc2)C[C@@H](OCc2ccc(CO)cc2)O1`, for which the inhibition was -0.6% (inactive).

For the molecule `CC(=O)OCCNc1cc(Sc2nc3ccccc3[nH]2)c2nonc2c1[N+](=O)[O-]`, the inhibition is 26.1% (inactive).

`COc1cc(CN2CCNC(=O)C2CC(=O)N2CCCCO2)cc(OC)c1` (stereo unspecified): the inhibition is 52% (active).

On to `Cc1cc(=O)n2nc(N3CCC(C(=O)NC4CCCc5ccccc54)CC3)sc2n1` (stereo unspecified), for which the inhibition is -0.3% (inactive).

Regarding `CN1CCN(CC(=O)Nc2cc(N3CCOCC3)ccc2[N+](=O)[O-])CC1`, the inhibition is 62.6% (active).

For the molecule `CCOC(=O)/C(C#N)=C1/SC(CC)C(=O)N1c1ccc(C)cc1` (stereo unspecified), the inhibition is -25% (inactive).

With `CCOC(=O)C1CCCN(C(=O)c2cn(CC)c(=O)c3cc(OC)c(OC)cc23)C1` (stereo unspecified), the inhibition was -1.3% (inactive).

As for `Cc1ccsc1C1C(C#N)=C(N)N(N(C)C)C2=C1C(=O)CCC2` (stereo unspecified), the inhibition was 15.7% (inactive).

Consider `COc1cccc(/C=N/NC(=O)C(=O)N/N=C/c2cccc(OC)c2O)c1O`, for which the inhibition was -27.8% (inactive).

Consider `Cc1cc[n+](-c2nc3ccccc3nc2C(=C=[N-])C#N)cc1`, for which the inhibition was 51.9% (active).

In the case of `O=C(/C=C/c1ccc(-c2ccccc2[N+](=O)[O-])o1)c1ccc(Br)cc1`, the inhibition is -32.8% (inactive).

As to `COC(=O)/C=c1/s/c(=C(\C#N)C(=O)NCc2ccco2)n(-c2ccccc2)c1=O`, the inhibition was -5.5% (inactive).

As to `O=C(/C=C/c1ccco1)c1ccc(O)cc1`, the inhibition is 11.9% (inactive).

For `Fc1cccc(Cl)c1/C=N/Nc1c(Cl)cncc1Cl`, the inhibition is 8.5% (inactive).

Consider `CC1Cc2nc(SCC(=O)N3CCCC3)n(C)c(=O)c2S1` (stereo unspecified), for which the inhibition was 9.6% (inactive).

As for `O=C1CCCC2=C1C(c1ccccc1)CC(=O)N2c1ccc(F)cc1F` (stereo unspecified), the inhibition was 5.4% (inactive).

For `O=[N+]([O-])c1ccc(O)c2ncccc12`, the inhibition was 9% (inactive).

Consider `CSc1ccccc1NC(=O)C(=O)c1c[nH]c2ccccc12`, for which the inhibition was -2.7% (inactive).

As for `CCN1CC=C2C(C#N)=C(N)C(C#N)(C#N)C(CCc3ccccc3)C2C1` (stereo unspecified), the inhibition was 52.5% (active).

For the molecule `CCN(Cc1cc(=O)n2ccsc2n1)Cc1nc2ccccc2c(=O)[nH]1`, the inhibition was -3.9% (inactive).

Regarding `O=C1c2cccc3cccc(c23)C(=O)N1Cc1ccco1`, the inhibition was -4.4% (inactive).

As for `CC(=O)NC(Cc1ccccc1)c1ccc2c(c1)OCCCO2` (stereo unspecified), the inhibition was 4.4% (inactive).

Regarding `COc1ccc(N=Cc2c(O)[nH]c3ccccc23)cc1`, the inhibition is 1.9% (inactive).

For `Cc1cc(NC(=O)COc2cccc(C)c2C)no1`, the inhibition is 4.6% (inactive).

Take `O=C(NCCN1CCOCC1)c1cc2cc(Br)ccc2oc1=O`: the inhibition was 9.2% (inactive).

Consider `O/C(=C\c1ccc2ccccc2n1)c1ccc(O)cc1O`, for which the inhibition was -10.3% (inactive).

Turning to `Cc1ccc(-n2c(N)c(S(=O)(=O)c3ccccc3)c3nc4ccccc4nc32)cc1`, the inhibition is 0.2% (inactive).

Take `C=CCn1c(NC(=O)c2ccc(Br)o2)c(S(=O)(=O)c2ccccc2)c2nc3ccccc3nc21`: the inhibition was 50.8% (active).

As to `O=C(N/N=C/c1cc2c3c(c1O)CCCN3CCC2)c1ccccc1O`, the inhibition is 50.2% (active).

With `COc1ccc(Cl)cc1NC(=O)NC1CCCCC1`, the inhibition is -2.2% (inactive).

`CCn1cnc2cc(NCc3nc4ccccc4n3C)ccc21`: the inhibition was 14.9% (inactive).

Turning to `N#Cc1cc2c(nc1SC1CC(=O)N(c3ccccc3)C1=O)CCC2` (stereo unspecified), the inhibition is 35.2% (inactive).

Consider `COc1ccc(Nc2nnc(Cc3ccc(Cl)cc3)c(=O)[nH]2)c(OC)c1`, for which the inhibition is 19.1% (inactive).

As for `Cc1nc2ccc(NC(=S)N3CCOCC3)cc2nc1C`, the inhibition was 45.1% (inactive).

With `CCOc1ccc(N(CC(=O)N/N=C/c2cccnc2)S(C)(=O)=O)cc1`, the inhibition is -3.8% (inactive).

Regarding `CCCCNC(=O)c1ccc(CNS(=O)(=O)c2ccc(Br)cc2)cc1`, the inhibition was 4.4% (inactive).

In the case of `Cc1cccc(C=Nc2ccc3c4c(cccc24)CC3)c1O`, the inhibition was 45.4% (inactive).

`Cc1ccc(C)c(C(=O)COc2ccc(C)nc2[N+](=O)[O-])c1`: the inhibition is 18.4% (inactive).

Consider `Cc1nn(CCO)c(C)c1Oc1ccccc1O`, for which the inhibition is 4% (inactive).

In the case of `COc1ccccc1NCCC(=O)OCC(=O)Nc1ccc(Cl)cn1`, the inhibition is 50.3% (active).

Take `CCN(CC(=O)NC1CCS(=O)(=O)C1)C(=O)/C=C/c1cccs1` (stereo unspecified): the inhibition is -0.6% (inactive).

Turning to `O=C(Nc1ccccc1-c1ccccc1)C1CCC1`, the inhibition is 8.4% (inactive).

Turning to `CCn1c(=O)cc(SCC(=O)N2CCN(C)CC2)c2ccccc21`, the inhibition was -10.8% (inactive).

Regarding `Cc1cc(C)c2cccc(N)c2n1`, the inhibition is 64% (active).

Regarding `Cn1ccc(C(=O)OCC(=O)Nc2cccc3ccccc23)n1`, the inhibition was 0.8% (inactive).

On to `Cc1[nH][nH]c(=O)c1C(c1c(C)[nH][nH]c1=O)c1cn(Cc2ccccc2Cl)c2ccccc12`, for which the inhibition was 50.3% (active).

With `CCOC(=O)c1cc2c(ccn2C)n1Cc1ccc(Cl)cc1`, the inhibition is 52.4% (active).

Take `CCCCC/C=N\NC(=O)Cc1ccc([N+](=O)[O-])cc1`: the inhibition is -6.9% (inactive).

`O=C1S/C(=C\c2ccc(N3CCOCC3)o2)C(=O)N1c1ccccc1`: the inhibition was 53.8% (active).

Regarding `CCN(CC)S(=O)(=O)c1cccc(NC(=O)COC(=O)c2n[nH]c(=O)c3ccccc23)c1`, the inhibition is 53.3% (active).

As for `CC(=O)Nc1ccc(NC(=O)c2cccc3c2-c2ccccc2C3=O)cc1`, the inhibition is -2.8% (inactive).

As to `Nc1ccc2nc(C3CCCCC3)[nH]c2c1`, the inhibition was 32.3% (inactive).

For the molecule `O=C(O)Cc1ccc(NC(=O)c2cnccn2)cc1`, the inhibition is -9.7% (inactive).

On to `Oc1ccc(N2CCN(Cc3ccc(OCCCN4CCCCC4)cc3)CC2)cc1`, for which the inhibition is 58.4% (active).

With `COc1ccc(N=Cc2sc(O)c3ccccc23)cc1`, the inhibition was 8.8% (inactive).

Take `CC1(C)OC(C)(C)/C(=C/Nc2ccc(O)cc2)C1=O`: the inhibition was 52.5% (active).

For the molecule `NC(=O)c1cc2ccccc2o/c1=N/NC(=O)c1cccs1`, the inhibition is 2.2% (inactive).

Turning to `CN1CCN(CC(C)(C)NS(=O)(=O)c2ccc(Cl)cc2)CC1`, the inhibition was 3.4% (inactive).

As for `CSc1ccccc1NC(=O)CCn1c(=O)sc2ccccc21`, the inhibition was -0.9% (inactive).

Regarding `CC(/C=C1\SC(=S)N(NC(=O)c2ccc(O)cc2)C1=O)=C\c1ccccc1`, the inhibition was 23.4% (inactive).

In the case of `O=C(NNC(=S)Nc1ccccc1)c1ccc2ncccc2c1`, the inhibition is -9.6% (inactive).

On to `CCOC(=O)/C(C#N)=C\c1cc(OC)c(OC)cc1[N+](=O)[O-]`, for which the inhibition is 69.6% (active).

Regarding `Cc1ccc(CC(=O)Nc2cccnc2)cc1`, the inhibition was 10.1% (inactive).

On to `CCCn1c(SCC(=O)NCc2ccc(OC)cc2)n[nH]c1=O`, for which the inhibition is 11.2% (inactive).

On to `CC(C)C/C(O)=C/c1nc2cc(Cl)ccc2oc1=O`, for which the inhibition was 55.1% (active).

With `O=C(CN1CCC(NC(=O)Cc2ccccc2)CC1)Nc1ccccc1Br`, the inhibition was -0.4% (inactive).

In the case of `O=C(Cc1cccs1)NC(c1ccccc1)c1ccccc1`, the inhibition is -1.3% (inactive).

Consider `CSc1nc2ccccc2n1CC(=O)Nc1cc(C(F)(F)F)ccc1N1CCOCC1`, for which the inhibition was -1.6% (inactive).

In the case of `CCN(CC)C(=O)c1ccc(Cn2cc([N+](=O)[O-])cn2)o1`, the inhibition was 0% (inactive).

Turning to `C#CCNC(=O)C1CCN(c2ccc(S(=O)(=O)N3CCOCC3)cc2Cl)CC1`, the inhibition is -1.4% (inactive).

With `CCOc1ccc(OCCCCNCCN)cc1`, the inhibition is -2.4% (inactive).

As for `Cc1ccc(N=Cc2ccc(N(C)C)cc2)cc1C`, the inhibition was 10% (inactive).

As for `COc1cccc(NC(=O)C2CCCCC2)c1`, the inhibition was 5.6% (inactive).

`O=C1CCCN1c1nccs1`: the inhibition is -6.6% (inactive).

As to `N#C/C(=N\Nc1cc(Cl)cc(Cl)c1)c1nnc2n1CCCCC2`, the inhibition is 14.3% (inactive).

Consider `COCc1ccc(O)c2ncccc12`, for which the inhibition was 22.6% (inactive).

Take `C=CCn1c(N)c(C(=O)NCC2CCCO2)c2nc3ccccc3nc21` (stereo unspecified): the inhibition is 57% (active).

Turning to `COc1ccccc1NC(=O)c1cnc2c(-c3ccccc3)c(C)nn2c1C`, the inhibition is 8.9% (inactive).

For the molecule `O=C(c1ccccc1)c1cccc(NC(=O)c2ccc(Br)o2)c1`, the inhibition was 6.2% (inactive).

As to `COc1ccc(CC(=O)Nc2ccccc2C(=O)N2CCOCC2)cc1`, the inhibition is 5.3% (inactive).

As for `CC(C)c1ccc(NC(=S)Nc2ccc3cn[nH]c3c2)cc1`, the inhibition was 46.1% (inactive).
